In all, about 69,000 compounds went through this assay and about 8,600 (12%) showed an effect of 50% or more. Many of the other results were omitted from the sample, so strong results are more common in it than they were.

This test relates to Plasmodium berghei. Description: Screen against P. berghei liver stage (PbLuc), transformed with Luciferase, at 10uM. To be noted: tested at 10 uM. In kind it is functional, HepG2.
For the compound `Cn1ncc2c(=O)[nH]c(CN3CCc4sccc4C3)nc21`, the INHIBITION came out at 13.3%.
Next, `CCCN(C(=O)c1cnccn1)c1nc2c(s1)CCc1c-2cnn1C`: 29.2%.
On to `O=C1CN(c2ccc(CNC(=O)Nc3nnc(C4CC4)s3)cc2)CCN1`, for which the INHIBITION was 59.6%.
On to `O=C(O)c1cc(S(=O)(=O)N2CCOc3ccccc32)ccc1Br`, for which the INHIBITION amounted to 2.7%.
For the compound `O=C1N(Cc2ccc(F)c(F)c2)CCCC1(O)CNCC1CCCCC1` (stereo not given), the INHIBITION is on record as 68.8%.
As to `Cn1cccc1-c1nnc(C2(c3ccc4c(c3)OCO4)CCOCC2)o1`, the INHIBITION is 41.8%.
On to `CS(=O)(=O)N1CCC2(CCCN(Cc3ccccn3)C2)C1` (stereo not given), for which the INHIBITION turned out to be -11.6%.
As to `Cc1n[nH]c(C)c1-c1cnc(C2CCN(S(C)(=O)=O)CC2)cn1`, the INHIBITION was 11.1%.
On to `CS(=O)(=O)c1ccc(CN2CCCCC2c2ccc(F)cc2)cc1` (stereo not given), for which the INHIBITION came out at 32.8%.
Regarding `CC1CN(Cc2cc(C#N)ccc2F)CCN1Cc1nccn1C` (stereo not given), the INHIBITION stood at 22.95%.
For the compound `CCOC1CCN(C(=O)NCCN(C)C(=O)OC(C)(C)C)CC1`, the INHIBITION was 58.2%.
As to `Fc1ccccc1CN1CCCC2(CCN(c3ncccn3)C2)C1` (stereo not given), the INHIBITION was found to be 74.9%.
As to `Cc1nc(C(=O)N[C@H]2COC[C@@H]2N2CCCCC2)cs1`, the INHIBITION amounted to 11.3%.
Turning to `COc1ccccc1C1Cn2c(C)cnc2CN1Cc1c[nH]nc1C` (stereo not given), the INHIBITION worked out at -14.2%.
Take `CCN1CCOC(CNCc2ccc(C)s2)C1` (stereo not given): the INHIBITION is 73.6%.
Next, `O=c1cc(Cn2ccnc2)nc2n1CCCN(S(=O)(=O)C1CC1)C2`: -10.2%; `Oc1nc(C2CCN(Cc3ccccn3)CC2)cc2ccccc12`: -13.2%; `Cc1csc(NC(=O)c2cnc(C3CCNCC3)cn2)n1`: 24.4%.
For `Cc1cccc(CO[C@@H]2CC[C@H]3[C@H]2OCCN3Cc2nccs2)n1`, the INHIBITION was -44.2%.
As for `O=S(=O)(c1ccccc1)N1CCC2(CCCN2Cc2cccc(Cl)c2)C1` (stereo not given), the INHIBITION came out at 61.8%.
Regarding `c1coc(-c2nc(CN3CCCC(Cn4cncn4)C3)cs2)c1` (stereo not given), the INHIBITION was 16.8%.
Regarding `O=C(O)[C@@H]1CN(C(=O)CCN2CCCCC2)C[C@H]1c1ccccc1`, the INHIBITION came to -24%.
As for `O=C(Nc1cccc(CN2CCOC2=O)c1)N1CCCCCC1`, the INHIBITION is recorded as -4.12%.
For the compound `CN1CCCC1CCn1ccnc1-c1nc2ccccc2[nH]1` (stereo not given), the INHIBITION is on record as 53.9%.
Next, `COCCN1C(=O)[C@@H]2CC[C@H]1CN(C(=O)CCc1n[nH]c(C)c1C)C2`: 34.9%; `Cc1nc(CN(C)C)cc(N2CCCC(COc3ccc(F)cc3)C2)n1` (stereo not given): 79.5%.
As for `c1cnc(N2CCC(c3nccn3CC3CC3)CC2)nc1`, the INHIBITION is listed as 36.5%.
For `O=C(NCC1CCCN(Cc2cccc3nonc23)C1)c1ccc[nH]1` (stereo not given), the INHIBITION is given as 70.3%.
Turning to `CC(=O)N1CCN(CC=C(C)C)CC1`, the INHIBITION was 19.1%.
As for `CC(=O)N1N=C(c2ccccc2)OC1C(=O)NCCc1cccc(F)c1` (stereo not given), the INHIBITION stood at -18.2%.
`CN1CCN(c2ccc(NCc3ccc(OC(F)(F)F)cc3)cn2)CC1`: the INHIBITION was determined as 83.2%.
As for `Cc1cc(C)nc(NCCC(=O)NCCn2ccc3ccccc32)n1`, the INHIBITION worked out at 41.5%.
On to `Cc1cc(C)c(CNC(=O)NCC2COc3ccccc3C2)c(=O)[nH]1` (stereo not given), for which the INHIBITION is recorded as 17.5%.
`CCNC(=O)CNC(=O)c1ccn(S(=O)(=O)c2ccc(C)cc2)c1`: the INHIBITION is reported as 2.69%.
`Cc1onc(-c2ccncc2)c1C(=O)NC1CCCOC1` (stereo not given): the INHIBITION is recorded as 10.8%.
With `O=C(C1CCOCC1)N1C[C@@H]2[C@@H](C1)OCC(=O)N2Cc1ccncc1`, the INHIBITION was -46.5%.
In the case of `Cc1ncsc1CCNC(=O)Cn1nc(C)n(Cc2ccccc2)c1=O`, the INHIBITION was -171%.
For the compound `C1CC(c2nnc(CN3CCCC3c3noc(C4CC4)n3)o2)C1` (stereo not given), the INHIBITION was -7.13%.
Next, `O=C(c1cnccn1)N1CCN(Cc2cccnc2)c2ncccc2C1`: 11.5%; `Clc1cccc(-c2nc(CNC3CCc4ncnn4C3)co2)c1` (stereo not given): 49.8%.
Take `CC(C)CN(Cc1ccccn1)Cc1ccccc1OCC(=O)O`: the INHIBITION is 54.4%.
On to `CN1CC(=O)N(c2ccsc2)CC12CCN(C(=O)N1CCCC1)C2` (stereo not given), for which the INHIBITION is listed as -5.05%.
For the compound `O=C(O)COc1ccccc1CN1CCCC1c1cnccn1` (stereo not given), the INHIBITION is 47.2%.
With `CCN(CCO)Cc1ccc(Br)c2cccnc12`, the INHIBITION stood at 7.07%.
Next, `CCn1c(C)nnc1SCCNC(=O)c1cnc(C(C)(C)C)nc1O`: 23.6%.
Consider `C1CCC(CNC2CCCN(Cc3noc(C4CC4)n3)C2)CC1` (stereo not given), for which the INHIBITION came to 31.6%.
In the case of `Cc1cc(C(=O)N(CC(C)C)CC(O)c2ccc(F)cc2)[nH]n1` (stereo not given), the INHIBITION was -36.4%.
On to `COc1ccccc1CN(C)C(=O)CN1C(=O)OC[C@@H]1c1ccccc1`, for which the INHIBITION is on record as 28.5%.
Regarding `Cc1cnn(CCNCc2cc(-c3ccccc3)no2)c1`, the INHIBITION came to 20.4%.
For `CCN1CCN(C(=O)c2cc(C(F)(F)F)n[nH]2)[C@H]2CS(=O)(=O)C[C@H]21`, the INHIBITION is given as 33.7%.
In the case of `CCc1ncc(C(=O)N2CCCC2Cn2cccn2)s1` (stereo not given), the INHIBITION is recorded as 49.8%.
As for `CCCN1CCN(C(=O)c2ccc3nc(C)oc3c2)[C@H]2CS(=O)(=O)C[C@H]21`, the INHIBITION was 33%.
Consider `Fc1cnc(N2CCN3C[C@H](Oc4cncnc4)C[C@H]3C2)nc1`, for which the INHIBITION came to 56.4%.
For `Cc1nc(-c2ccc(CNS(=O)(=O)N(C)C)cc2)ccc1C(N)=O`, the INHIBITION amounted to -4.87%.
Turning to `N#Cc1ccc(C(=O)NS(=O)(=O)c2ccc(C#N)c(Cl)c2)cc1`, the INHIBITION is listed as 57.2%.

These data come from ChEMBL document CHEMBL4513216, “Probing the Open Global Health Chemical Diversity Library for Multistage-Active Starting Points for Next-Generation Antimalarials” (ACS Infect Dis, 2020).
